In all, about 300,000 compounds went through this assay and about 3,700 (1.2%) were called active. Entries that show only a call come without a potency. Not shown: some 20% with an inconclusive outcome. Calls follow the shape of the full dose curve; tested in HEK293 cells. Only a selection was taken, and actives are over-represented in it overall.
Experiment: qHTS for Inhibitors of binding or entry into cells for Lassa Virus; also: nearly all actives have a fitted effect of over 50% in size
Conditions: Lassa virus pseudotype entry inhibition, cell reporter; series mostly up to 37.9 µM
Potency is read from the fitted curve at half-maximal effect.

| SMILES | Potency |
| --- | --- |
| O=[N+]([O-])c1ccc(N=NNc2ccc([N+](=O)[O-])cc2)cc1 | inactive |
| CC1CCCN(CC(=O)Nc2cc(Cl)ccc2Oc2ccccc2)C1 (stereo not drawn) | inactive |
| O=C(Nc1ccc2ccccc2c1)Nc1ccc2snnc2c1 | 12.6 µM (active) |
| CSc1ncc(C(=O)Nc2ccc(C)cc2C)c(C)n1 | inactive |
| O=C(/C=C/c1ccccc1)N1CCN(Cc2cc(=O)n3nc(-c4ccccc4F)sc3n2)CC1 | inactive |
| Cc1ccc(CNC(=O)c2c(-c3ccccc3)noc2C)cc1 | inactive |
| Cc1[nH]n(C)c(=O)c1N=Nc1ccc(S(C)(=O)=O)cc1 | inactive |
| CCOc1cc(N2CCOCC2)c(OCC)cc1NC(=O)COc1cccc(Cl)c1 | inactive |
| CC/C(=C(/c1ccccc1)c1ccc(OCC[N+](C)(C)C)cc1)c1ccccc1 | inactive |
| CC(=O)c1ccc(NC(=O)COc2ccccc2-c2nc(-c3ccccc3)no2)cc1 | inactive |
| O=C(CSc1nc2ccccc2c(=O)n1CCCO)N1CCc2ccccc21 | inactive |
| CCOc1ccc(C(=O)CCC(=O)NC2=NCCS2)cc1 | inactive |
| CCC(C(=O)Nc1cc(OC)ccc1OC)n1c(=O)c(C(F)(F)F)nc2ccccc21 (stereo not drawn) | inactive |
| Cc1oc2ncnc(N3CCCCC3)c2c1C(=O)N1CCN(c2cccc(Cl)c2)CC1 | inactive |
| CCOC(=O)C1CCCN(C(=O)c2sc3nc(C)nc(N4CCOCC4)c3c2C)C1 (stereo not drawn) | inactive |
| Cc1cccc(C=CC(=O)c2ccc(Cl)cc2)c1 | inactive |
| COc1ccc(OCCCC(=O)NCCc2ccccc2)cc1 | inactive |
| CC(C)NC(=O)c1ccc(Cl)cc1Cl | inactive |
| O=c1c2c(nc3nc[nH]n13)CCC2 | inactive |
| O=C(Nc1ccccc1C(=O)O)c1cc(S(=O)(=O)N2CCCCC2)cs1 | inactive |
| O=C(c1ccc(F)cc1)N1CCC(C(=O)N2CCN(S(=O)(=O)c3ccccc3Br)CC2)CC1 | inactive |

| SMILES | Potency |
| --- | --- |
| CCOC(=O)N1CCN(C(=O)c2ccccc2N(Cc2ccccc2)S(=O)(=O)c2ccc(OC)cc2)CC1 | 7.08 µM (active) |
| COC(=O)c1cnn(-c2ccc(C(=O)Nc3ccc(OC(F)(F)F)cc3)cc2)c1N | inactive |
| Cn1cc([N+](=O)[O-])c(C(=O)Nc2cnn(Cc3ccc(F)cc3)c2)n1 | inactive |
| CCCN(CCC)c1nc2c(C)cccn2c(=O)c1/C=C1/SC(=S)N(Cc2ccco2)C1=O | inactive |
| Cc1ccc(Nc2nnc(SCc3ccccc3)s2)cc1 | inactive |
| CCOc1ccc(/C=N\NC(=O)c2c(C)nc3cc(C)ccn23)cc1 | inactive |
| CCOc1ccc(NC(=O)CCc2c(C)nn(-c3ccc(N4CCCC4)nn3)c2C)cc1 | inactive |
| O=C(c1ccccc1Oc1ccccc1)N1CCN(c2ccc(F)cc2)CC1 | inactive |
| CCOc1ccccc1/C=N/Nc1nc2ccccc2o1 | inactive |
| Nc1ccc(Oc2ccc(Cl)cc2)cc1 | inactive |
| COc1ccc(C2=Nc3cc(C)ccc3OC2)cc1 | 10 µM (active) |
| O=C(COc1ccccc1[N+](=O)[O-])N/N=C/c1ccc[nH]1 | inactive |
| CN(C)S(=O)(=O)c1cccc(NC(=O)COC(=O)C2(c3ccccc3F)CCCC2)c1 | 4.11 µM (active) |
| O=C(/C(=C/c1cccc(Cl)c1)c1nc2ccccc2[nH]1)c1ccccc1 | 10 µM (active) |
| Fc1ccccc1OCCCCn1cncn1 | inactive |
| CC(C)(C)c1nnc2sc(SCC(O)=C(C#N)c3nc4ccccc4[nH]3)nn2c1=O | inactive |
| O=C(NN=CC=Cc1ccccc1)C(O)C(O)C(=O)NN=CC=Cc1ccccc1 (stereo not drawn) | inactive |
| CCOC(=O)c1c(S(=O)(=O)Nc2cccc(Cl)c2)c(C)n(C)c1C | inactive |
| CC(C)(CNC(=O)c1ccc(Cl)c(S(=O)(=O)N2CCc3ccccc3C2)c1)N1CCOCC1 | 11.2 µM (active) |
| COc1ccc(C(CNC(=O)c2cc3c(s2)CCCC3)N2CCOCC2)cc1 (stereo not drawn) | inactive |
| Cc1cc(=O)[nH]c(N/N=C/c2c(C)nn(-c3ccccc3Cl)c2Cl)n1 | 11.2 µM (active) |

| SMILES | Potency |
| --- | --- |
| CCc1cccc(NC(=O)CCC(=O)O)c1 | inactive |
| CCCC1CCC(=NNC(=S)NCCc2ccccc2)CC1 (stereo not drawn) | 10 µM (active) |
| O=c1[nH]c(CN2CCOCC2)nc2cc(Cl)ccc12 | inactive |
| CN(C)CCCn1c(N)c(C#N)c2nc(C#N)c(C#N)nc21 | 15.8 µM (active) |
| CC(C)c1ccc(C=NNc2ccc([N+](=O)[O-])cn2)cc1 | inactive |
| CNC(=O)COC(=O)c1cc(-c2ccc(OC)cc2)nc2ccccc12 | inactive |
| CCC/C=C(\CCC)C(NC(=O)Cc1ccccc1)c1ccc(C(=O)OC)cc1 (stereo not drawn) | 6.51 µM (active) |
| CC1Cc2ccccc2N1S(=O)(=O)c1cccc(C(=O)OCC(=O)N2CCOCC2)c1 (stereo not drawn) | inactive |
| Cc1cc(C(=O)COc2ccccc2[N+](=O)[O-])c(C)n1-c1cccc(S(=O)(=O)N2CCOCC2)c1 | 6.31 µM (active) |
| Cc1cccn2c(=O)c(/C=C3\SC(=S)N(CC(C)C)C3=O)c(NCCCOC(C)C)nc12 | inactive |
| O=C(CSc1nnc(-c2ccncc2)o1)Nc1cccc(Cl)c1 | inactive |
| Cc1c(C)n(Cc2ccc(Cl)cc2)c2ccc(C(=O)NCCc3ccc(S(N)(=O)=O)cc3)cc12 | inactive |
| O=C(Cc1ccccc1)Nc1cccc(NC(=O)c2ccccc2)c1 | inactive |
| CCOc1ccccc1NC(=S)C(=C([O-])c1ccc2c(c1)OCCO2)[n+]1ccc(CC)cc1 | inactive |
| CCOc1ccc(C(=O)Nc2ccc3nc4c(c(Nc5ccccc5OC)c3c2)CCCC4)cc1 | 11.2 µM (active) |
| COc1ccc2oc(C(=O)N(CC(C)C)C3CCS(=O)(=O)C3)c(C)c2c1 (stereo not drawn) | inactive |
| CC(=O)OC1CCC2(C)C(=CCC3C4CC(=O)N(O)C(=O)C4(C)CCC32)C1 (stereo not drawn) | inactive |
| CN(C)S(=O)(=O)c1cccc(NC(=S)N/N=C/C(=O)c2ccccc2)c1 | inactive |
| COc1cccc(-c2n[nH]c3c2C(c2cccc(O)c2)N(C)C3=O)c1 (stereo not drawn) | inactive |
| CCOC(=O)c1c(NC(=O)C2(C)Cc3ccccc3C(=O)O2)sc2c1CCCC2 (stereo not drawn) | inactive |
| COc1cccc(C(=O)Nc2ccc(NC(=O)c3ccco3)cn2)c1 | inactive |
